The supplement of paper PMC10849652
About 7,900 targets were measured; listed, in parts, are those with a hit and a random draw of the rest. About 0.6% of all pairs of compound and target were hits. Unmarked numbers belong to inactive results.

Key:
Test in all cases: log2 fold change, soluble protein after heating vs DMSO (PISA); higher = thermal stabilisation; K562 cells, 10 uM, 30 min; active = over 0.2 and 3.5 SD of the protein, either way, in both replicates (recomputed)
[1] = compound: CC[C@@H]1C(=O)N(C)c2cnc(Nc3ccc(C(=O)NC4CCN(C)CC4)cc3OC)nc2N1C1CCCC1
Summary of the method: (§1)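 Values are thermal stability changes relative to control samples and are taken from duplicates. They are stated as log2 fold changes. Before quantification by TMTpro 16plex LC-MS/MS with equalised channel sums, K562 cells at 2×10^6 cells/mL were treated with 10 μM compound for 30 min, heated in aliquots for 3 min across 48°C-58°C, pooled, extracted in PBS with 0.5% NP-40 at 4°C, and centrifuged at 21,000xg for 90 min to give the soluble supernatant.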

[2] = compound: CC[C@@H]1C(=O)N(C)c2cnc(Nc3ccc(C(=O)N[C@H]4CC[C@H](N5CCN(CC6CC6)CC5)CC4)cc3OC)nc2N1C(C)C [volasertib]
Summary of the method: as §1

[3] = compound: CC[C@H](C)N1C=C(C2=C(C=C(C=C21)C3=CN=C(C=C3)N4CCNCC4)C(=O)NCC5=C(C=C(NC5=O)C)C)C
Summary of the method: as §1

[4] = compound: CC[C@H](C)[C@@H](C(=O)N[C@@H]([C@@H](C)O)C(=O)N[C@@H](CC(C)C)C(=O)[C@]1(CO1)C)NC(=O)[C@H]([C@@H](C)CC)N(C)C(=O)C [epoxomicin]
Summary of the method: as §1

[5] = compound: CCn1c(C(=O)N(C2CC2)C2CC2)cc2c3c(ncn3C)c(Nc3cc(C)n(C)n3)nc21
Summary of the method: as §1

[6] = compound: CCn1cc(-c2ccnc3[nH]c(-c4cccc(CN(C)C)c4)cc23)c(-c2ccc(NC(=O)N(C)C)cc2)n1
Summary of the method: as §1

[7] = compound: CN(C)CC(=O)Nc1ccc2[nH]c(=O)c3ccccc3c2c1
Summary of the method: as §1

[8] = compound: CN(CCOC1=CC=C(C=C1)C[C@H]2C(=O)NC(=O)S2)C3=CC=CC=N3 (racemic) [rosiglitazone]
Summary of the method: as §1

[9] = compound: CN1C2=C(C3=C1C(=O)N(N=C3)CC4=CC(=CC=C4)N)SC(=C2)S(=O)C
Summary of the method: as §1

[10] = compound: CN1CCC(CNc2ccc3ncc(-c4cccc(OC(F)(F)F)c4)n3n2)CC1
Summary of the method: as §1

[11] = compound: CN1CCN(CCOc2cc(OC3CCOCC3)c3c(Nc4c(Cl)ccc5c4OCO5)ncnc3c2)CC1 [saracatinib]
Summary of the method: as §1

[12] = compound: CN1CCN(c2nc(C3=C(c4c[nH]c5ccccc45)C(=O)NC3=O)c3ccccc3n2)CC1 [sotrastaurin]
Summary of the method: as §1

[13] = compound: CN1CC[C@H](c2c(O)cc(O)c3c(=O)cc(-c4ccccc4Cl)oc23)[C@H](O)C1 [alvocidib]
Summary of the method: as §1

[14] = compound: CN1CCc2c(c3ccccc3n2Cc2ccc(C(=O)NO)cc2)C1 [Tubastatin A]
Summary of the method: as §1

[15] = compound: CNC(=O)C1=CC=CC=C1NC2=NC(=NC=C2Cl)NC3=C(C=C(C=C3)N4CCOCC4)OC
Summary of the method: as §1

[16] = compound: CNC(=O)c1ccc(Nc2ncc(C(F)(F)F)c(NCc3nccnc3N(C)S(C)(=O)=O)n2)cc1 [defactinib]
Summary of the method: as §1

[17] = compound: CNCc1ccc(-c2[nH]c3cc(F)cc4c3c2CCNC4=O)cc1 [rucaparib]
Summary of the method: as §1

[18] = compound: CNc1nc(-c2ccc3c(N)n[nH]c3c2)cc(N2C[C@@H](C(=O)NC3CCCCC3)CC[C@H]2C)n1
Summary of the method: as §1

[19] = compound: COC(=O)N[C@@H](C)CNc1nccc(-c2cn(C(C)C)nc2-c2cc(Cl)cc(NS(C)(=O)=O)c2F)n1 [encorafenib]
Summary of the method: as §1

[20] = compound: COC(=O)[C@H](CCSC)NC(=O)C1=C(C=C(C=C1)NC[C@H](CS)N)C2=CC=CC=C2
Summary of the method: as §1

UniProt P11117, sequence (P11117 whole entry, looked up): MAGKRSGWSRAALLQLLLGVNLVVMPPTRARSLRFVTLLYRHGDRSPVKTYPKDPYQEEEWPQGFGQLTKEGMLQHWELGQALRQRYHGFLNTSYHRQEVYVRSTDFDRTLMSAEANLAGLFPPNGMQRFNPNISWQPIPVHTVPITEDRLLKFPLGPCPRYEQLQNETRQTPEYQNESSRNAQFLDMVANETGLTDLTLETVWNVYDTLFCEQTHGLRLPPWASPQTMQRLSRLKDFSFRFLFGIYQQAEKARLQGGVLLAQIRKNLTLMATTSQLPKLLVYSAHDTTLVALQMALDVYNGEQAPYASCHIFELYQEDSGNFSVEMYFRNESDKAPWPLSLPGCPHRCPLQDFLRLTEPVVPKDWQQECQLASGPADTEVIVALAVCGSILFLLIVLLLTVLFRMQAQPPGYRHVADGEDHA
UniProt Q86WA6, sequence (Q86WA6 whole entry, looked up): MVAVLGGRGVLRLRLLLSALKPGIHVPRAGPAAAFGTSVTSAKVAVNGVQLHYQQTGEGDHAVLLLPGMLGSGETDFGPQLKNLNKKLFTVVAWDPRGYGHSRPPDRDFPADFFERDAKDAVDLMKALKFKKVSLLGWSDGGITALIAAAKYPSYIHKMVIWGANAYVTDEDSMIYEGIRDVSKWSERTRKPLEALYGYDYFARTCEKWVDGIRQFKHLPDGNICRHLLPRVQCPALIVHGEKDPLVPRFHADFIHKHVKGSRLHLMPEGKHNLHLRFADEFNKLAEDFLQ
UniProt P11310, sequence (P11310 whole entry, looked up): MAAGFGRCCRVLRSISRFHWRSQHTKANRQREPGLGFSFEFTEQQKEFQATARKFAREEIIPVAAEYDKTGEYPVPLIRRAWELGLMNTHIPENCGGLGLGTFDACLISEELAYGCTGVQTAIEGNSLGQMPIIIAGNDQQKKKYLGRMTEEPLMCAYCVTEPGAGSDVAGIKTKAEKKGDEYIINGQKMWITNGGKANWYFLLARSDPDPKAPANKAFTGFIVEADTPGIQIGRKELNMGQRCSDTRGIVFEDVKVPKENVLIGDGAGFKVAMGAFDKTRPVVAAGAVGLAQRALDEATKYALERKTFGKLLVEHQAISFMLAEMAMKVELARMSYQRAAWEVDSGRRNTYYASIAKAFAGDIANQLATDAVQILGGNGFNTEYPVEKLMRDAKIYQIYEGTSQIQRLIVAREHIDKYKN
UniProt Q7Z3C6, sequence (Q7Z3C6 whole entry, looked up): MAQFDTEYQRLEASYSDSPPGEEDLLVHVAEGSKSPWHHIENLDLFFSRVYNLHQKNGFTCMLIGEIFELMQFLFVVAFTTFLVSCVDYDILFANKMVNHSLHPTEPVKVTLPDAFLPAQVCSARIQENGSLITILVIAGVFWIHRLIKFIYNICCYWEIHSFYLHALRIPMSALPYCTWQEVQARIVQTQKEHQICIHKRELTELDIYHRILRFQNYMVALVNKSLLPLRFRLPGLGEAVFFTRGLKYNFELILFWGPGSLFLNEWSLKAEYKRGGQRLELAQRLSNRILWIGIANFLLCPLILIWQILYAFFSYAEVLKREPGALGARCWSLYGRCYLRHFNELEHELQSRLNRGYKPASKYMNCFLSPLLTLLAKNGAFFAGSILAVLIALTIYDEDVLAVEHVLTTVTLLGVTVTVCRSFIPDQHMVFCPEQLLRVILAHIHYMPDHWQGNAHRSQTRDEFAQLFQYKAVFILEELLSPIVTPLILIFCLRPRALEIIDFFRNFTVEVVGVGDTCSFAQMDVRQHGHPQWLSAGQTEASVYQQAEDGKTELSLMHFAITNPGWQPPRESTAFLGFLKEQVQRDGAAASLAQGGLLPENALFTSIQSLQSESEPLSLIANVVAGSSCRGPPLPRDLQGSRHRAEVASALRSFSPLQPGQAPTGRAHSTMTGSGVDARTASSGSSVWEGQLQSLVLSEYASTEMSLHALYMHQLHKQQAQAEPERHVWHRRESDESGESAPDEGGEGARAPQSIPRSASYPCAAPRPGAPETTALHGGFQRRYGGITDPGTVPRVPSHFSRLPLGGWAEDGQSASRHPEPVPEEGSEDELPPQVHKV
UniProt Q9NVI7, sequence (Q9NVI7 whole entry, looked up): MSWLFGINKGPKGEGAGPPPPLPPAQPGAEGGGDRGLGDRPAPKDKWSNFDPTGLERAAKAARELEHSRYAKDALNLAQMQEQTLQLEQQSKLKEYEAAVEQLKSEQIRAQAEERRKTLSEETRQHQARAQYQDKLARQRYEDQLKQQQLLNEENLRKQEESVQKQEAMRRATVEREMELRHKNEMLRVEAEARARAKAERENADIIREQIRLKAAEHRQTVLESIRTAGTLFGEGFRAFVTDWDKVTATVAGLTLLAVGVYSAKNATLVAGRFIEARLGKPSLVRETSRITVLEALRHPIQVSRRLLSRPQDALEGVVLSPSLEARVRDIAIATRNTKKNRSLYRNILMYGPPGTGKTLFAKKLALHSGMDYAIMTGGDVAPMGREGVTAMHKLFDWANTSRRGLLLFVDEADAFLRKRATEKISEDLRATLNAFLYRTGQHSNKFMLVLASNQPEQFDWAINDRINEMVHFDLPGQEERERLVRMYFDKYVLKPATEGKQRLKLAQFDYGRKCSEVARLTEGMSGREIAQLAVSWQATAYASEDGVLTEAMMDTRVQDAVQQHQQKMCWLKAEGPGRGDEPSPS
UniProt Q9Y487, sequence (Q9Y487 whole entry, looked up): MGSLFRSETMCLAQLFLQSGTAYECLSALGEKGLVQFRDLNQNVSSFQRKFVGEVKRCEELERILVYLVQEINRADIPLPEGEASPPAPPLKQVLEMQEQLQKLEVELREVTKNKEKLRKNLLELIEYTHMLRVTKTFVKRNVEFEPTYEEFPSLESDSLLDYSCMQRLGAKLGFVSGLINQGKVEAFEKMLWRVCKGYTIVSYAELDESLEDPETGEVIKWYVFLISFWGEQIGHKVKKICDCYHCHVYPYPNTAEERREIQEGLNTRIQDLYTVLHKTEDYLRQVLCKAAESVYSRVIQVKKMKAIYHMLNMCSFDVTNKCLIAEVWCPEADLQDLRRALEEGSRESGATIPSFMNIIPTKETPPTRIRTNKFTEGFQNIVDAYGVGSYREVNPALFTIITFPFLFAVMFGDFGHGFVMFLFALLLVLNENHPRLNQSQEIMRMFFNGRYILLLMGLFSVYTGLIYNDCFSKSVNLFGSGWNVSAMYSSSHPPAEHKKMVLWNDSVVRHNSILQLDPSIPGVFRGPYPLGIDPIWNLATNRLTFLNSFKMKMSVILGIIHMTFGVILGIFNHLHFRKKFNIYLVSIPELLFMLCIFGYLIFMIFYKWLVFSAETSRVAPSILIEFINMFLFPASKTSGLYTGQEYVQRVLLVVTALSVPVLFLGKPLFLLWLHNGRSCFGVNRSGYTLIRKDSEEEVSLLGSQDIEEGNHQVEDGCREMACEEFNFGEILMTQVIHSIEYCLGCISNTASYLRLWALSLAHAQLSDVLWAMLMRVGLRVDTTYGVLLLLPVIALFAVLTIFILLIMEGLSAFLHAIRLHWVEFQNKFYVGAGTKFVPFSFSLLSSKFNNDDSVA
UniProt P35670, sequence (P35670 whole entry, looked up): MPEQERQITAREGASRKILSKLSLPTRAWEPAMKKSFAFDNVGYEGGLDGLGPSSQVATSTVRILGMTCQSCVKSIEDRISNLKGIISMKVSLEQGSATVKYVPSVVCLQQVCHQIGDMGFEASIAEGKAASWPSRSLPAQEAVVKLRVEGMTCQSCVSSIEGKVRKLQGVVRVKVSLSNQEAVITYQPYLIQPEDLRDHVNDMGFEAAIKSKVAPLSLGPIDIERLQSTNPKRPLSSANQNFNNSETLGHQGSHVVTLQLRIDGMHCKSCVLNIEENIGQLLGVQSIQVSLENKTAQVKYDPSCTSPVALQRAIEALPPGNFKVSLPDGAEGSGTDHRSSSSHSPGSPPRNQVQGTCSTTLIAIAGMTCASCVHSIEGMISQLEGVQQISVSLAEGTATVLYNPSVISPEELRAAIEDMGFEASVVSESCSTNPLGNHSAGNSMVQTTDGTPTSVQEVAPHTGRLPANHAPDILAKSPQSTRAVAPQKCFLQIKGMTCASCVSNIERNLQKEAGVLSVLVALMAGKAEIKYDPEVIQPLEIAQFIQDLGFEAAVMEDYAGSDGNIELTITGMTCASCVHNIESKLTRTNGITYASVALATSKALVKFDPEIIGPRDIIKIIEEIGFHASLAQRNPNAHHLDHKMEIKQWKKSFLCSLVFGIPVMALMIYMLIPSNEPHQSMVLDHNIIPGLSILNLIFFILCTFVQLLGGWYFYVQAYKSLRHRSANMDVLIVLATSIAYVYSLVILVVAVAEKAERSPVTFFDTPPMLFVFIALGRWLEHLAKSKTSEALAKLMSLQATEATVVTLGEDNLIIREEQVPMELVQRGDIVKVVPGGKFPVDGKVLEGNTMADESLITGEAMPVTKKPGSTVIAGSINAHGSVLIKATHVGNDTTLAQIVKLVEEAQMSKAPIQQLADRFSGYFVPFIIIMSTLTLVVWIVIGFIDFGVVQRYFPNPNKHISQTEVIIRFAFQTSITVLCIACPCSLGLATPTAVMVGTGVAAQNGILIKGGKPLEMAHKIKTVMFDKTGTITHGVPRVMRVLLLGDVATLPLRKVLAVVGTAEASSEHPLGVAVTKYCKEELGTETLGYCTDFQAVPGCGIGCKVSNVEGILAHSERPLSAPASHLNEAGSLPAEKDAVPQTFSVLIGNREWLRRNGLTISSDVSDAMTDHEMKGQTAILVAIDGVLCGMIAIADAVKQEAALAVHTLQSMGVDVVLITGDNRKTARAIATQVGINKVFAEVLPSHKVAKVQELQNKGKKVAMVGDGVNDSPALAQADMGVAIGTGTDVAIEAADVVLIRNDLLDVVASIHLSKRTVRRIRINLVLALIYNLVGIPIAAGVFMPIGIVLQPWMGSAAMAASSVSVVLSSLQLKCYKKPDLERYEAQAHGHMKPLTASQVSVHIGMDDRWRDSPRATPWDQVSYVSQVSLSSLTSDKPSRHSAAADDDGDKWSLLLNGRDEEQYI
UniProt P56385, sequence (P56385 whole entry, looked up): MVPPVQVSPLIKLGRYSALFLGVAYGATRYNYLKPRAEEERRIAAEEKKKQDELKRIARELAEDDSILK

Target	log2 fold change [1]	log2 fold change [2]	log2 fold change [3]	log2 fold change [4]	log2 fold change [5]	log2 fold change [6]	log2 fold change [7]	log2 fold change [8]	log2 fold change [9]	log2 fold change [10]	log2 fold change [11]	log2 fold change [12]	log2 fold change [13]	log2 fold change [14]	log2 fold change [15]	log2 fold change [16]	log2 fold change [17]	log2 fold change [18]	log2 fold change [19]	log2 fold change [20]
AHCYL1 (UniProt O43865)	0.021	0.036	-0.099	-0.007	-0.027	-0.097	0.018	0.018	-0.115	-0.063	0.101	0.014	0.1	-0.042	0.182	0.104	0.044	0.061	-0.043	-0.005
BPHL (UniProt Q86WA6)	0.013	-0.005	0.065	0.005	0.027	-0.017	-0.07	0.041	0.017	0.063	0.056	0.019	-0.083	-0.259	0.025	-0.014	0.069	0.006	-0.012	-0.017
ATAD1 (UniProt Q8NBU5)	-0.008	-0.127	0.056	0.065	-0.013	-0.027	0.064	0.021	-0.033	-0.046	-0.044	0.029	-0.007	0.008	-0.032	-0.029	0.018	0.136	0.017	-0.042
ATG9A (UniProt Q7Z3C6)	-0.019	-0.326 (active)	0.027	-0.007	0.002	-0.06	0.018	0.008	0.058	-0.118	0.016	-0.084	-0.086	0.067	-0.029	-0.09	-0.008	-0.052	0.055	-0.013
ACP2 (UniProt P11117)	-0.156	-0.151	-0.068	0.019	0.004	-0.02	-0.029	0.006	0.013	-0.14	0.026	0.022	0.003	-0.036	-0.006	0.01	-0.089	-0.055	0.018	-0.006
ATP5ME (UniProt P56385)	0.004	0.038	-0.048	0.075	-0.002	0.002	-0.054	-0.013	0.018	0.069	0.026	0.009	0.04	-0.009	-0.006	0.029	-0.022	-0.069	-0.07	0.023
ATAD3A isoform 2 (UniProt Q9NVI7)	-0.145	-0.202	0.038	0.05	-0.055	0.033	0.018	0.007	0.177	-0.319 (active)	0.001	-0.053	0.102	0.04	-0.139	0.05	0.252	-0.017	0.154	-0.046
BRD4 (UniProt O60885)	1.89 (active)	2.02 (active)	-0.007	0.136	-0.016	0.597 (active)	0.169	-0.01	-0.09	-0.062	0.047	-0.149	-0.044	-0.156	0.065	-0.051	-0.073	0.204	0.01	-0.002
ANKZF1 (UniProt Q9H8Y5)	-0.063	-0.055	0.036	-0.001	-0.036	0.004	-0.076	-0.002	0.214	0.066	-0.146	-0.093	0.034	0.088	0.04	0.123	0.167	0.156	0.119	-0.274
ATP1A1 (UniProt P05023)	0.058	0.059	-0.029	-0.025	0.021	-0.026	-0.009	-0.004	-0.053	0.26 (active)	0.046	0.039	-0.034	-0.026	-0.026	-0.024	-0.009	0.011	-0.001	0.014
ATP6V0A2 (UniProt Q9Y487)	-0.039	-0.039	0.067	0.043	0.007	0.028	-0.034	-0.037	0.006	-0.169	-0.009	-0.07	0.036	0.061	-0.003	0.019	-0.003	-0.021	0.043	-0.039
ACADM isoform 2 (UniProt P11310)	-0.045	-0.03	-0.015	0.015	0.014	-0.042	-0.024	0.008	-0.078	-0.011	0.031	0.274 (active)	-0.006	-0.03	0.019	-0.016	-0.024	0.083	-0.016	0.004
ATP7B (UniProt P35670)	-0.03	-0.043	0.06	0.103	0.061	-0.031	0.024	0.069	0.034	0.009	0.069	0.005	-0.085	0.01	-0.019	-0.011	-0.044	0.005	0.052	-0.021
AKT1 (UniProt P31749)	0	-0.503	0.068	0.158	-0.119	-0.08	0.133	0.257	0.107	0.222	-0.163	-0.25	-0.043	0.111	0.317	-0.062	0.038	-0.24	-0.003	-0.025
AIFM2 (UniProt Q9BRQ8)	0.002	-0.035	-0.058	-0.035	-0.025	-0.017	0.003	0.001	-0.069	0.068	0.017	0.08	-0.02	-0.026	-0.016	-0.029	0.011	0.003	-0.017	-0.01
ATP2A3 isoform 2 (UniProt Q93084)	-0.142	-0.208	0.046	0.06	0.014	-0.047	-0.028	0.009	-0.016	0.028	0.058	-0.007	-0.021	-0.022	-0.026	-0.021	-0.04	0.033	0.027	0.002
